Measurements taken from PubChem BioAssay (NCI).
“And” between values parts separate entries of the source, which are not always exact repeats. Identical values can stand only once. The panel holds about 79,000 compounds, 15% with a hit somewhere; the sample as a whole holds those more often. Rule as the data show it: active = growth inhibition above about 70%; inactive = the rest.

How the values were obtained:
[1] = NCI Yeast Anticancer Drug Screen. Data for the rad50 strain (AID 155);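 also: 0% = growth of vehicle-only cultures of the same strain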; settings: S. cerevisiae rad50 strain growth inhibition, hits give high values; at 50.0 µM unless noted
Method in brief: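 Yeast carrying a defined DNA repair defect were exposed to test compounds, and growth was compared with vehicle-treated controls to give percent inhibition.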

[2] = NCI Yeast Anticancer Drug Screen. Data for the mec2-1 strain (AID 157); settings: S. cerevisiae mec2-1 strain, hits give high values; at 50.0 µM unless noted
Method in brief: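 Yeast mec2-1 mutant treated with compound. Readout: growth inhibition vs vehicle controls.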

[3] = NCI Yeast Anticancer Drug Screen. Data for the sgs1 mgt1 strain (AID 161);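 also: 0% = growth of cultures given vehicle only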; settings: S. cerevisiae sgs1 mgt1 strain, hits give high values; at 50.0 µM unless noted
Method in brief: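 Read-out: growth inhibition vs vehicle controls. Cells: mutant yeast strain deficient in DNA damage repair.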

[4] = NCI Yeast Anticancer Drug Screen. Data for the cln2 rad14 strain (AID 165);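 also: 0% = growth equal to vehicle treated cultures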; settings: S. cerevisiae cln2 rad14 strain, hits give high values; at 50.0 µM unless noted
Method in brief: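 cln2 rad14 yeast strain; compound exposure; growth inhibition read vs vehicle controls.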

[5] = NCI Yeast Anticancer Drug Screen. Data for the bub3 strain (AID 167); settings: S. cerevisiae bub3 mutant strain, hits give high values; at 50.0 µM unless noted
Method in brief: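 Compounds were applied to a genetically altered yeast strain carrying a cell-cycle control defect. Growth inhibition was scored against vehicle-treated controls.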

[6] = NCI Yeast Anticancer Drug Screen. Data for the mlh1 rad18 strain (AID 175); settings: S. cerevisiae mlh1 rad18 strain growth inhibition, hits give high values; at 50.0 µM unless noted
Method in brief: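 Yeast w/ defined DNA-repair lesions; compound exposure; growth vs vehicle controls → % inhibition.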

Measured: growth inhibition

CCCCCCCCOC(=O)NC1c2ccccc2Oc2c(C)cccc21 (stereo not given)
inactive: [1] 1.7% | [2] 5.9% | [3] 9.45% | [4] -30.1% | [5] -3.05% | [6] 12.9%

OCCCCCSc1ccccc1
inactive: [1] 17.4% | [2] 4.35% | [3] 7.95% | [4] 1.95% | [5] -11.1% | [6] 7.3%

CCCCCCC(C)OB(OC(C)CCCCCC)OC(C)CCCCCC (stereo not given)
inactive: [1] -27.6% | [2] -49% | [3] -0.8% | [4] 13.8% | [5] -41.4% | [6] -0.85%

O=c1c2ccccc2oc2c(Cl)cc(Cl)cc12
inactive: [1] -0.95% | [2] -0.05% | [3] 9.35% | [4] -10.3% | [5] -6.5% | [6] 0.8%

CC1CN(CCO)CCN1Cc1ccccc1 (stereo not given)
inactive: [1] -12.6% | [2] -12.3% | [3] -16.6% | [4] -5.1% | [5] -12.6% | [6] -5.8%

Cc1cccc(NC(=O)N(C(C)C)C(C)C)c1
inactive: [1] -16.4% | [2] -38.2% | [3] -3.55% | [4] 2.8% | [5] 5.8% | [6] -27.6%

CCN(CC)CCNc1c(OC)c(OC)cc2nccnc12
inactive: [1] 9.85% | [2] 9.7% | [3] 30.9% | [4] 2.85% | [5] 0.2% | [6] -1.75%

C=C1C2CCC(C2)C1(C)CC/C=C(/C)CO (stereo not given) (tested in a mixture with another compound)
inactive: [1] 34.4% and 47.7% | [2] 9.65% and 7.15% | [3] 33.2% and 41.6% | [4] 20.2% and 7.3% | [5] 35.5% and 19.8% | [6] 16.4% and 26.4%

N#Cc1c(-c2ccccc2)[nH]c2ccccc2c1=O
inactive: [1] 54.7% | [2] 55.4% | [3] 2.05% | [4] 11.3% | [5] -3.65% | [6] -17.5%

O=C1NC(Cc2ccccc2)C(=O)NC1Cc1ccccc1 (stereo not given)
inactive: [1] 2.35% | [2] -6.7% | [3] 7.7% | [4] -22.8% | [5] -4.95% | [6] -1.35%

Nc1cc(S(=O)(=O)O)cc2cc(S(=O)(=O)O)cc(S(=O)(=O)O)c12
inactive: [1] -31.6% | [2] -51% | [3] -29.6% | [4] -144% | [5] -17.5% | [6] 23.4%

CC(C)(O)CCNc1ncnc2c1ncn2C1OC(CO)C(O)C1O (stereo not given)
inactive: [1] 2% | [2] -1.75% | [3] 9.7% | [4] -6.8% | [5] 13.9% | [6] 13.8%

O=c1c2cc(Cl)ccc2c2ccc(Cl)cc2c(=O)n1-c1ccc2c(c1)Cc1ccccc1-2
inactive: [1] 1.65% | [2] -0.2% | [3] -1.7% | [4] -10.6% | [5] 8.8% | [6] -3.4%

O=C(Nc1ccc(S(=O)(=O)c2ccc(F)cc2)cc1)OC1CCCCC1
inactive: [1] 35.9% | [2] 5.85% | [3] 38.9% | [4] 18.1% | [5] 4.4% | [6] 18.4%

O=C(Nc1ccc2c(c1)Cc1c(F)cccc1-2)C(F)(F)F
inactive: [1] -4.8% | [2] -16.4% | [3] -3.95% | [4] -7.95% | [5] 9.45% | [6] 11.2%

Cc1cc(C(=O)C(C#N)=Nc2ccc(N(C)C)cc2)c(CN2C(=O)c3ccccc3C2=O)c(=O)n1C
inactive: [1] 22.9% | [2] -12.1% | [3] 19.3% | [4] -28.1% | [5] -6.15% | [6] 5.95%

CC[N+]1(CC)CCOC(=O)C1
inactive: [1] -15.8% | [2] -2.6% | [3] -3.9% | [4] 22.9% | [5] -19.4% | [6] -26.9%

COc1cc2c(c(OC)c1OC)-c1ccc(SC)c(=O)cc1[C@@H](NC(=O)CCl)CC2
inactive: [1] -2.1% | [2] 19.6% | [3] 0.5% | [4] 6.85% | [5] 16.6% | [6] 15.6%

CC(Br)CCCBr (stereo not given)
inactive: [1] -19.1% | [2] -5.65% | [3] -21.1% | [4] -22.4% | [5] -4.5% | [6] -13.8%

O=c1[nH]cnc2c1ncn2C1OC(CO)C(O)C1O (stereo not given)
inactive: [1] 8% and -14.7% | [2] 8.25% and -20.1% | [3] 0.45% and 12.8% | [4] -117% and 5% | [5] 15.4% and 21.7% | [6] 5.85% and 5.3%
